An excerpt weighted towards active compounds, which were near 3.4% of everything screened.
TEAD-YAP block – TEAD-YAP interaction inhibition, primary screen, TEAD-YAP interaction inhibitor project, luminescence, HEK-TIYL cells | TEAD-Gal4/YAP UAS-luciferase luminescence | inhibition, % at 9.12 µM | 1.4% of 640,000 active; in the data active = inhibition above about 32%;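 also: 0% = median of test compound wells and 100% = reference inhibitor wells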
FBW7 act – FBW7 E3 ligase activators, primary screen, biochemical, AlphaScreen, human; F-box/WD repeat-containing protein 7 (Homo sapiens), Q969H0; 0.13% of 650,000 active; AlphaScreen FBW7–phospho-cyclin E peptide binding, activator screen; normalized activity (activation), % at 26.1 µM; in the data active = normalized activity above about 1.9%;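 also: purified mutant Fbw7 with reduced substrate affinity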
Target sequence (Q969H0 whole entry, looked up): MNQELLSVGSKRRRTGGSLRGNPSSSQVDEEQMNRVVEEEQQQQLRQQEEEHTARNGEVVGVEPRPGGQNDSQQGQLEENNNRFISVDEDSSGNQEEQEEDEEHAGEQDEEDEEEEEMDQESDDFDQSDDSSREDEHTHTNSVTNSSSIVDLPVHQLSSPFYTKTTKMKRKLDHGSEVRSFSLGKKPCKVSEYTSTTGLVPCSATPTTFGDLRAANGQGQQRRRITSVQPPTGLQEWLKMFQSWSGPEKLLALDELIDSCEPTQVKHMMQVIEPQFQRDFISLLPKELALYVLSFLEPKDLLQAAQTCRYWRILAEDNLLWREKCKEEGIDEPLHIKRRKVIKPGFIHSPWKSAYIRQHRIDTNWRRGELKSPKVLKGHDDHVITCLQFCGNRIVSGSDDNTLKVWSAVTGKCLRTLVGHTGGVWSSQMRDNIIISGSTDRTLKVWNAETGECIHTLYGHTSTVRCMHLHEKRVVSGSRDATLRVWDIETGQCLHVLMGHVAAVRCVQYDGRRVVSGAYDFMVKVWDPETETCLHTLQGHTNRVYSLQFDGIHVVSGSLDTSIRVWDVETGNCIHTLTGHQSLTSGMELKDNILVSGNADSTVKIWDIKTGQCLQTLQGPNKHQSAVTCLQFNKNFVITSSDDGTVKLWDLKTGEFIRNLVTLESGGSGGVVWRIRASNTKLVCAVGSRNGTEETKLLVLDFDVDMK
GPR151 activ – activators of human GPR151, primary screen, cell-based, PathHunter beta-arrestin, luminescence; activation, % at 11.2 µM; G-protein coupled receptor 151 (Homo sapiens), Q8TDV0; PathHunter beta-arrestin GPR151 cells; 1% of 650,000 active; in the data active = activation above about 4.9%;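 also: 0% = median of compound wells and 100% = cells with positive control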
MITF primary – MITF inhibitors, primary screen, biochemical, AlphaScreen, human; AlphaScreen MITF homodimerization, bead proximity signal; inhibition, % at 2.6 µM; Microphthalmia-associated transcription factor (Homo sapiens), O75030; 0.91% of 650,000 active; in the data active = inhibition above about 50%;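 also: 0% = vehicle wells with protein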
MITF confirm – MITF inhibitors, retest of hits, confirmation, biochemical, AlphaScreen, triplicate. AlphaScreen MITF homodimerization, biotin/His-MITF beads. 16% of 4,700 active. shares compounds with MITF primary. inhibition, % at 2.6 µM;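 active = inhibition above a cutoff derived from the DMSO control wells, cut at about 28% in these data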;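 also: 0% = MITF dimer wells with DMSO only; inhibitors lower the bead chemiluminescence by keeping MITF from dimerizing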
AS interf DR – AlphaScreen optical interference compounds, dose response, counter-screen, biochemical, HTS; IC50, µM; shares compounds with MITF primary; AlphaScreen optical interference counterscreen, cell-free; AID 1259373, 2018; 6% of 480 active; call rule not given here
AlphaScreen intf2 – AlphaScreen optical interference compounds, counter-screen for MITF inhibitor project, biochemical, triplicate | 7.6% of 4,700 active | LysRS AlphaScreen counterscreen, signal interference | AID 1259376, 2018 | shares compounds with MITF primary | inhibition, % at 2.6 µM;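 active = inhibition above a cutoff derived from the DMSO control wells, cut at about 30% in these data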
* marks the source's active call; other numbers are inactive results; · = no result given.

SMILES	TEAD-YAP block	FBW7 act	GPR151 activ	MITF primary	MITF confirm	AlphaScreen intf2	others
N#Cc1c(N)nc(SCC(N)=O)c(C#N)c1-c1ccccc1Cl	-12	0	2	85*	3	5
COc1cc(/C=C2/C(=N)N3OC(C)=CC3=NC2=O)ccc1OCCOc1cccc(C)c1	-1	0	-1	5	·	·
COc1cc(CN2CCN(C3CCC(c4ccccc4)CC3)CC2)cc(OC)c1OC (stereo not drawn)	4	0	-1	69*	6	-7
O=C(c1csc(Nc2cccc3ccccc23)n1)N1CCCC1	8	1	-1	77*	-5	13
Cc1cc(OCCCN2CCN(C)CC2)cc(C(C)C)c1	-1	0	0	70*	11	23
CC1CCCCC1Nc1ncnc2sccc12 (stereo not drawn)	7	0	3	64*	2	2
COc1ccc2nc(N3CCC(NCC(C)C)CC3)nc(C)c2c1	-5	0	-2	-35	·	·
CS(=O)(=O)N(CC(=O)NCCSC1CCCCC1)c1ccc(Cl)cc1	-4	0	-1	-13	·	·
Clc1cc(Br)ccc1OCCN1CCNCC1	-9	0	0	57*	-158	-3
NC(=O)CSc1nnc(-c2ccccn2)n1-c1ccccc1Cl	7	0	4	-5	·	·
COc1ccc(C(=O)N/C(=C/c2ccc(F)cc2)C(=O)NC(CC(C)C)C(=O)O)cc1 (stereo not drawn)	8	0	3	17	·	·
CCOc1cc(CN2CCN(Cc3ccccc3[N+](=O)[O-])CC2)ccc1OC	-7	0	-1	71*	-5	1
COc1cccc(CN2CCN(Cc3ccccc3[N+](=O)[O-])CC2)c1OC	-6	-1	-1	61*	21	27
COc1ccc(CN2CCN(C(=O)c3cccs3)CC2)cc1Br	-9	0	-1	67*	3	9
COc1ccc(CN2CCN(Cc3cccc(Cl)c3)CC2)cc1OC	9	0	3	82*	9	18
O=C(NCCN1Cc2ccccc2OC(c2ccccc2)C1)c1cnn2cccnc12 (stereo not drawn)	5	0	0	-6	·	·
CCOc1ccc(NCC(=O)Nc2ccc(F)cc2)cc1	-27	0	0	68*	5	1
OCCN1CCN(c2cc(-c3ccccc3F)nc(-c3ccccc3)n2)CC1	7	0	1	53*	16	13
Cc1ccc(-c2csc3nc(CNCCN(C)C)[nH]c(=O)c23)cc1	0	-1	3	96*	16	83*
COc1ccc(C2C3(C#N)C(N)=NC(OC)(OC)C23C#N)cc1 (stereo not drawn)	0	0	2	74*	0	8
CS(=O)(=O)N(CC(=O)NCCc1ccccc1)c1ccc(Cl)c(Cl)c1	1	0	1	-19	·	·
COc1ccc(-c2nnc3ccc(SCC(=O)Nc4ccccc4)nn23)cc1	-19	0	0	-7	·	·
O=C1CCCN1CCCNc1nc2ncnc(Nc3ccccc3)c2[nH]1	-4	0	-2	-10	·	·
N#Cc1ccccc1S(=O)(=O)N1CCN(CC(O)c2ccccc2)CC1 (stereo not drawn)	1	0	-2	58*	-11	-4
O=C(c1cc(Cc2ccccc2)no1)N1CCCC1	-17	0	0	53*	-5	-1
SMILES	TEAD-YAP block	FBW7 act	GPR151 activ	MITF primary	MITF confirm	AlphaScreen intf2	others
CCn1c2ccccc2c2cc(CN3CCN(Cc4ccccc4Br)CC3)ccc21	0	0	0	76*	16	16
COc1ccc(CN2CCN(Cc3ccc(OC)c(Br)c3)CC2)c(OC)c1	-9	0	0	63*	2	5
CC(=O)c1cccc(NS(=O)(=O)c2ccc(NC(=O)c3ccccc3Cl)cc2)c1	39*	0	0	4	·	·
O=C(OC1(C(F)(F)F)C(=O)Nc2cc3c(cc21)OCO3)c1ccc(Cl)nc1 (stereo not drawn)	-3	0	0	81*	71*	-25	AS interf DR=>7.1
CCn1c(SCC(=O)Nc2ccc(C(C)=O)cc2)nnc1-c1ccco1	21	0	0	4	·	·
O=c1cc(-c2ccc(O)cc2)oc2c(C3O[C@H](CO)[C@@H](O)[C@H](O)[C@H]3O)c(O)cc(O)c12 (stereo partly drawn)	-8	0	-1	32	·	·
COc1ccc(C(=O)N2CCN(Cc3c[nH]c4ccccc34)CC2)cc1OC	9	0	1	17	·	·
COc1ccc(CCN2C(=O)C(C)C(Cc3ccc(C)cc3)C2=O)cc1OC (stereo not drawn)	0	0	2	14	·	·
O=C(c1cccc2ccccc12)N1CCN(Cc2nc3ccccc3[nH]2)CC1	10	0	2	59*	-2	13
COc1ccc(CN2CCN(Cc3ccccc3Cl)CC2)c(OC)c1	0	0	1	80*	5	18
C1=CC2CC1CC2CN1CCN(C2CCCC2)CC1 (stereo not drawn)	1	0	0	67*	-18	-4
CC(C)CNC(=O)c1cn(C2CCCCC2)cc(C(=O)NCCc2cccnc2)c1=O	-43	0	-1	51*	3	0
CCOC(=O)C(=O)Cc1ccc2ccccc2n1	-3	0	-1	53*	5	-6
C=CCNc1cc(-c2ccccc2)nc2ncnn12	-3	0	0	-2	·	·
CCN(CCN(C)C)Cc1ccc(F)cc1	-4	0	0	60*	28*	-3	AS interf DR=>6.5
COc1cccc(OC)c1OCCCN1CC(C)OC(C)C1 (stereo not drawn)	6	0	1	62*	7	10
O=C1C(=Cc2cnc(N3CCCCC3)s2)C(=O)c2ccccc21	-7	0	1	0	·	·
Cc1ccc(/C=N/Nc2cccc(C(=O)O)c2)o1	12	0	-7	59*	9	-2
COc1ccc(N2CCN(c3ncnc4c3cnn4C)CC2)cc1	-4	0	0	0	·	·
COc1ccc(NC(=O)c2sc3nc4c(cc3c2N)C(=O)CCC4)c(OC)c1	15	0	1	13	·	·
CCOC(=O)N1CCN(C(=S)Nc2cc(Cl)ccc2OC)CC1	1	0	1	2	·	·
N=C1C(c2nc3ccccc3[nH]2)=C(O)CN1c1ccc(F)cc1	-18	0	1	3	·	·
CCOC(=O)c1c(-c2ccco2)csc1NC(=O)CN1CCN(C)CC1	-2	0	-1	16	·	·

Assay outcomes deposited in PubChem by The Scripps Research Institute Molecular Screening Center.
